PMP22 txn prim = modulates PMP22 transcription in S16 Schwann cells | S16 Pmp22-F2sN Schwann cells, FLuc/NLuc coincidence luminescence, 24 h | Potency, µM (series often up to 57.5 µM), most hits filed as inhibitors | actives 2% (n = 43,000); active = clear falling dose curves in both reporters; inconclusive = both reporters move, but less clearly or upward; inactive = either reporter flat; the % is the NLuc reporter signal
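Reporter cells (S16 Pmp22-F2sN, 500–1,000 per well) exposed to compounds for 24 h, 37C, 5% CO2; lysis with FLuc read after 10 min, then Stop&Glo and NLuc read after 10 min.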
p53null 32C kill = kills p53 null cells at the permissive temperature; H1299-neo p53 null cells, ATP luminescence, 24 h, 32C; Potency, µM (series often up to 46.1 µM), most hits filed as cytotoxic; actives 0.62% (n = 55,000); note: nearly all actives have a fitted effect of over 55% in size
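H1299-neo, 600 cells/well; overnight 37C; cpd up to 46 uM, 24 h at 32C; ATPlite luminescence after 20 min RT; normalized to DMSO (0%) and tamoxifen 100 uM (100% kill); Hill-fit AC50.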
p53null 39C kill = p53 null cell cytotoxicity, nonpermissive temperature | AID 904 | Potency, µM (titrated, usually from 46.1 µM), actives largely listed as cytotoxic | H1299 p53-null (neo) cells, 39C, ATPlite viability, 24 h | actives 0.97% (n = 55,000); note: nearly all actives have a fitted effect of over 50% in size
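Concentration-response (up to 46 uM) was run for 24 h at the nonpermissive 39C on H1299-p53A138V or H1299-neo cells. ATP content was measured with ATPlite luminescence. AC50 values were Hill-modeled after normalizing between DMSO and 100 uM tamoxifen killing.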
OvCa metastasis = blocks SKOV3ip1 adhesion and invasion in omental model; SKOV3ip1-GFP adhesion/invasion on 3D omental model, fluorescence; Potency, µM (series often up to 45.8 µM), actives largely listed as inhibitors; actives 0.1% (n = 46,000); AID 1963576; note: nearly all actives have a fitted effect of over 65% in size
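Adhesion/invasion was scored as fixed GFP-labeled SKOV3ip1 cell counts (488/509 nm), normalized to DMSO and tomatine controls. Cancer cells in serum-free medium, with four compound doses (0.36-46 umol/L), sat 2 hr at RT then 16 hr at 37 C on a 48 hr fibroblast/mesothelial/ECM culture.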
S16 F2sN tox = S16 Schwann cell cytotoxicity; S16 Pmp22-F2sN Schwann cells viability, CellTiter-Glo, 24 h; AID 1508642; Potency, µM (highest dose often 57.5 µM), hits mostly cytotoxic; actives 0.48% (n = 43,000); note: nearly all actives have a fitted effect of over 65% in size
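S16 Pmp22-F2sN Schwann cells (500-1,000/well) in phenol-red-free DMEM with 10% FBS received 23 nL compound by pin tool for 24 h at 37 °C. Viability was then read as CellTiter-Glo luminescence after 15 min at room temperature.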
mTORC1 inh = mTORC1 pathway inhibition measured by phospho-rpS6; Tsc2-/- p53-/- MEF, phospho-rpS6 immunofluorescence/PI, 24 h; AID 493208; actives 0.78% (n = 44,000); Potency, µM (highest dose often 38.3 µM), actives largely listed as inhibitors; note: nearly all actives have a fitted effect of over 50% in size
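Read-out: phospho-S6 Alexa-488 intensity over PI intensity per well, scored as % active cells using thresholds from rapamycin (7.5 nM) and DMSO controls. Tsc2-/-, p53-/- MEFs exposed to compound for 24 h; PI cell count recorded as viability.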
Of the large screens only hits and unclear results are named; the others gave an inactive call. Shown are actives, neighbours in structure and some others; about 3% of the full set was active somewhere. Unless noted, calls come from the whole dose curve; as a rule, active = well fitted curve in the direction sought with a large enough effect; inconclusive = small, poorly fitted or top-dose-only effect, or another doubt; inactive = no such curve, though single readings can be large; an effect the other way counts as inactive or inconclusive.

Cc1ccccc1CCNC(=O)c1ccc2c(c1)nc1n2CCCCC1	p53null 32C kill 2µM, p53null 39C kill 1.3µM
COc1ccc(N2Cc3cccc(C(=O)Nc4ccc(C(C)C)cc4)c3C2=O)cc1	PMP22 txn prim inconclusive, p53null 32C kill inconclusive, p53null 39C kill 4µM, S16 F2sN tox inconclusive
COc1ccc2[nH]cc(CCNC(=O)Nc3ccccc3)c2c1	none
COC(=O)c1ccc(COc2ccccc2/C=C(\C#N)C(=O)NC(C)C)cc1	none (no result: PMP22 txn prim, OvCa metastasis, S16 F2sN tox, mTORC1 inh)
COc1ccc(C2c3c(-c4ccccc4O)n[nH]c3C(=O)N2CCc2ccccc2)cc1 (configuration not stated)	PMP22 txn prim inconclusive, p53null 39C kill inconclusive, S16 F2sN tox inconclusive, mTORC1 inh inconclusive
CC(=O)[C@]1(O)Cc2c(O)c3c(c(O)c2[C@@H](O[C@H]2C[C@H](N)[C@@H](O)[C@H](C)O2)C1)C(=O)c1ccccc1C3=O	none (no result: PMP22 txn prim, p53null 32C kill, p53null 39C kill, S16 F2sN tox, mTORC1 inh)
COc1cc(C(=O)Nc2nc3c(s2)Cc2c(Br)ccc(OC)c2-3)cc(OC)c1OC	PMP22 txn prim inconclusive, S16 F2sN tox 25µM
Cc1cc(C)c(-c2n[nH]c3c2C(c2ccccc2F)N(Cc2ccco2)C3=O)c(O)c1 (configuration not stated)	PMP22 txn prim inconclusive, p53null 39C kill 16µM, mTORC1 inh 13µM
Cc1ccc(Cl)cc1N1CCN(CCCNc2ncnc3onc(-c4ccc(F)cc4)c23)CC1	PMP22 txn prim 18µM, S16 F2sN tox inconclusive
CCC[C@H](NC(=O)C(C#N)=Cc1cccc(Br)n1)c1ccccc1	OvCa metastasis 12µM (no result: PMP22 txn prim, p53null 32C kill, p53null 39C kill, S16 F2sN tox, mTORC1 inh)
COc1ccc(CC(=O)Nc2sc3c(c2C(=O)Nc2ccc(C)cc2)CCCCC3)cc1	PMP22 txn prim inconclusive
CC(C)c1ccc(-c2noc(SCC(=O)N3CCCCC3)n2)cc1	PMP22 txn prim inconclusive, p53null 32C kill 13µM, p53null 39C kill inconclusive
Cc1nc2c(C(=O)NCCc3ccccc3)c[nH]n2c(=O)c1Cc1ccc(F)cc1Cl	PMP22 txn prim inconclusive, p53null 32C kill 13µM, p53null 39C kill inconclusive
COc1ccc(C(=O)Nc2nc3c(s2)Cc2c(Br)ccc(OC)c2-3)cc1OC	PMP22 txn prim inconclusive, S16 F2sN tox inconclusive
CCOC(=O)c1c(NC(=O)c2ccc(S(=O)(=O)N(C)C)cc2)sc2c1CCN(C)C2	PMP22 txn prim inconclusive, OvCa metastasis inconclusive, mTORC1 inh inconclusive
CCCc1nn2cc(-c3ccc(C)c(C)c3)nc2s1	p53null 32C kill 7.9µM, p53null 39C kill 10µM
Cc1ccccc1CCNC(=O)c1ccc2c(c1)nc1n2CCOC1	p53null 32C kill 7.9µM, p53null 39C kill 3.2µM
CCc1ccc(-c2[nH]nc3nc(-c4cc(OC)ccc4OC)cc(C(=O)O)c23)cc1	p53null 32C kill 10µM, p53null 39C kill 4µM, mTORC1 inh inconclusive
COc1ccc2[nH]cc(CCNC(=O)Nc3cc(C)cc(C)c3)c2c1	p53null 39C kill 20µM
COc1ccc(Cn2c(C(=O)O)c(CNCc3ccccc3F)c3ccc(OC)cc32)cc1	PMP22 txn prim inconclusive, S16 F2sN tox inconclusive, mTORC1 inh 12µM
COc1ccc(-c2[nH]nc3nc(-c4cc(OC)c(OC)c(OC)c4)cc(C(=O)O)c23)cc1	mTORC1 inh 16µM
Cc1cc(-c2ccc(C)c(S(=O)(=O)Nc3ccccc3C(F)(F)F)c2)on1	p53null 32C kill inconclusive, p53null 39C kill 11µM
CN1N=C(N)c2cn([C@@H]3O[C@H](COP(=O)(O)O)[C@@H](O)[C@@H]3O)c3ncnc1c23	none (no result: PMP22 txn prim, p53null 32C kill, p53null 39C kill, S16 F2sN tox, mTORC1 inh)
COc1ccc(S(=O)Cc2ccc(C(=O)N3CCN(c4cccc(C)c4C)CC3)o2)cc1 (configuration not stated)	PMP22 txn prim inconclusive, S16 F2sN tox inconclusive
CCn1c(CC2C(=O)N(C)c3ccc(Br)cc32)nc2ccccc2c1=O (configuration not stated)	PMP22 txn prim inconclusive, p53null 39C kill inconclusive, mTORC1 inh inconclusive
CC1CCn2c(nc3cc(C(=O)NCCc4ccccc4)ccc32)C1 (configuration not stated)	p53null 32C kill 13µM, p53null 39C kill 25µM
COCCN1C(=O)c2[nH]nc(-c3ccccc3O)c2C1c1ccc(Cl)c(Cl)c1 (configuration not stated)	PMP22 txn prim inconclusive, p53null 39C kill 16µM, OvCa metastasis inconclusive, S16 F2sN tox inconclusive
CCCN(C(=O)c1cc2c(s1)-c1ccccc1SC2)c1ccccc1F	PMP22 txn prim inconclusive, p53null 39C kill 20µM
CCc1ccc(-n2c(SCc3ccccc3Cl)nc3[nH]ncc3c2=O)cc1	PMP22 txn prim inconclusive, p53null 32C kill inconclusive, p53null 39C kill 18µM, OvCa metastasis inconclusive, S16 F2sN tox inconclusive
CCOc1ccccc1CNCc1c(C(=O)O)n(Cc2ccccc2)c2cc(OC)ccc12	p53null 39C kill inconclusive
COc1ccc(CCN2C(=O)c3[nH]nc(-c4ccccc4O)c3C2c2cccc(OC)c2)cc1 (configuration not stated)	PMP22 txn prim inconclusive, S16 F2sN tox inconclusive, mTORC1 inh 15µM
Cc1ccc(NS(=O)(=O)c2cc(-c3cc(C)no3)ccc2C)c(Cl)c1	PMP22 txn prim inconclusive, p53null 39C kill inconclusive
COc1ccc(OC)c2sc(N3CCN(C(=O)C(C)(C)C)CC3)nc12	p53null 32C kill 13µM, p53null 39C kill 11µM
CCCN1C(=O)C(Cc2nc3ccccc3c(=O)n2CC)c2cc(Br)ccc21 (configuration not stated)	PMP22 txn prim inconclusive, p53null 39C kill inconclusive, S16 F2sN tox inconclusive, mTORC1 inh 15µM
CN[C@@H](C)C(=O)N[C@H]1CN(C(=O)CC(C)C)CC[C@H]2CC[C@@H](C(=O)NC(c3ccccc3)c3ccccc3)N2C1=O	none (no result: PMP22 txn prim, p53null 32C kill, p53null 39C kill, S16 F2sN tox, mTORC1 inh)
O=C(NCCc1ccccc1Cl)c1ccc(Cn2c(=O)c3cccn3c3cccnc32)cc1	PMP22 txn prim inconclusive, p53null 32C kill inconclusive, p53null 39C kill 10µM, OvCa metastasis inconclusive
Cc1nc2c(C(=O)NCCc3ccc(Cl)cc3)c[nH]n2c(=O)c1Cc1ccccc1F	p53null 32C kill inconclusive, p53null 39C kill inconclusive

From PubChem
